# Results: PubChem BioAssay AID1851 (National Center for Advancing Translational Sciences (NCATS), 2009)
# Among all 16,000 compounds or so, about 4,000 (25%) were called active. Inconclusive results (about 26%) are left out. Calls come from the whole dose curve; as a rule, active = well fitted curve in the direction sought with a large enough effect; inconclusive = small, poorly fitted or top-dose-only effect, or effect the other way; inactive = no such curve, though single readings can be large or run the other way. Not all results are given here.
# Biological target: Cytochrome P450 2C9 (Homo sapiens) (UniProt P11712)
# Sequence (P11712 whole entry, looked up): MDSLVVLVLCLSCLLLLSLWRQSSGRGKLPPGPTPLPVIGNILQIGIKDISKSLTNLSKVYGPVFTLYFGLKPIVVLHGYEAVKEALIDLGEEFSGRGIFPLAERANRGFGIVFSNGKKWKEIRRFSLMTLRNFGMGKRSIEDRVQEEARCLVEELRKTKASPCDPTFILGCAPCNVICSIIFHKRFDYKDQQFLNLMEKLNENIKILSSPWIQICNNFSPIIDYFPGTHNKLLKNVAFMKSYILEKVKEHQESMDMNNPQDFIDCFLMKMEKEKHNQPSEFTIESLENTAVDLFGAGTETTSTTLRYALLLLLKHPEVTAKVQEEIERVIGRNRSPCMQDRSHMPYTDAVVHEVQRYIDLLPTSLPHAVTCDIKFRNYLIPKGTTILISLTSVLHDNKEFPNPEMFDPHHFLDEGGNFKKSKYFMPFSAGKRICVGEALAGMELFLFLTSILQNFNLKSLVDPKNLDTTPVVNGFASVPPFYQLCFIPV
# Experiment: Cytochrome panel assay with activity outcomes
# Settings: recombinant CYP, pro-luciferin dealkylation, luminescence, p450-cyp2c9; series mostly up to 57.1 µM; activity, negative = inhibition: at the top concentration
# % is set by controls: 0 for no effect and ±100 for the full control effect.
Compound,"activity, negative = inhibition",AC50
CCOc1ncnc2c1oc1nc(CC(C)C)c3c(c12)CC(C)(C)OC3,,20 µM (active)
CCOc1cc(/C=N/NC(=O)CN2CCCCC2)ccc1OCc1ccccc1,,inactive
Cc1sc(N)c(C(=O)c2cccc(C(F)(F)F)c2)c1C,21.8% (inactive),
Cc1ccc(C(=O)ON=C2CCN(S(=O)(=O)c3ccccc3)CC2)cc1,13.9% (inactive),
COc1ccc(NC(=O)N2CCC3(CC2)CCN(C(=O)c2cccn2C)CC3)cc1,-9.28% (inactive),
O=c1c(Oc2ccccc2Br)c(C(F)(F)F)oc2c(CN3CCCC3)c(O)ccc12,-21.2% (inactive),
Cc1nc2cnc(Nc3ccccc3)nc2n(C2CC2)c1=O,-16.5% (inactive),
O=C(OCCNC(=O)c1ccc2ccccc2n1)c1ccc(F)cc1,,10 µM (active)
Cc1ccc(S(=O)(=O)N2CCN(Cc3ccccc3C(F)(F)F)CC2)cc1,,39.8 µM (active)
CCCc1nc2ccccc2c(C(=O)OCC(=O)Nc2cccc(S(=O)(=O)N3CCOCC3)c2)c1CC,,14.1 µM (active)
COc1ccc(C(=O)N2CCC3(CC2)CCN(c2ccncc2)CC3)cc1,1.22% (inactive),
CC(C)N1CCN(c2ccncc2S(=O)(=O)N2CCCCC2)CC1,-8.32% [at 11.4 µM] (inactive),
Cc1ccc(NC(=O)CCC(=O)NNS(=O)(=O)c2ccccc2)c(C)c1,-21.5% (inactive),
COc1ccccc1CN1CCCC2(CCN(S(C)(=O)=O)CC2)C1,6.51% (inactive),
O=C(O)CCC(=O)N1CCOc2ccc(Cl)cc21,0.992% (inactive),
O=C(O)C[C@H](S)C(=O)O,10.9% [at 11.4 µM] (inactive),
CCOC(=O)CCCNC(=O)CCCNC(=O)C(c1ccccc1)c1ccccc1,-21.3% (inactive),
O=C1OCCC=C1[C@@H](O)CCc1ccccc1,5.4% [at 11.4 µM] (inactive),
CS(=O)(=O)c1nc(-c2ccccc2)cc(-c2ccccc2)c1C#N,,0.282 µM (active)
CCCCCCCCCCCCCCC[C@H](O)[C@H](N)CO,-10.3% (inactive),
COCC(=O)N1CCC2(CC1)CCN(C(=O)Nc1ccc(OC)cc1)CC2,22.2% (inactive),

Compound,"activity, negative = inhibition",AC50
Clc1ccc2c(NCCNC3CCCCC3)ccnc2c1,-4.74% [at 11.4 µM] (inactive),
C/C(CCN1CCCCc2nc(C)c(C)cc21)=N\O[C@@H](C)CN1CCCCc2nc(C)c(C)cc21,7.62% [at 11.4 µM] (inactive),
O=C1CC(N2CCOCC2)C(=O)N1c1cccc(Cl)c1 (stereo not drawn),-23.5% (inactive),
C=CCSc1nc(Oc2ccccc2)c2sccc2n1,,8.91 µM (active)
C=CCOc1c2ccc(C(=O)NC3CCCc4ccccc43)cc2nn1C (stereo not drawn),-24.9% (inactive),
O=c1oc2cc(Oc3ccc(C(F)(F)F)cc3[N+](=O)[O-])ccc2c2c1CCCC2,,12.6 µM (active)
[O-][n+]1c(CN2CCCCC2)nc2cccc3c2c1-c1ccccc1-3,-15.3% [at 11.4 µM] (inactive),
O=C(Cc1ccccc1)NC1CCN(S(=O)(=O)c2ccc(C(=O)O)cc2)CC1,-17.5% (inactive),
CC(=O)c1cnc2c(C(=O)O)cnn2c1C,2.38% (inactive),
COc1ccc(C(=O)Nc2ccc(C(=O)OCC(=O)c3ccccc3)cc2)cc1,-0.58% (inactive),
CC(C)COc1ccc(C(=O)Nc2scc(-c3ccc(Cl)cc3Cl)c2C(N)=O)cc1,,1.78 µM (active)
C=CCNS(=O)(=O)c1cccc2cc(C(=O)O)c(O)cc12,,2.82 µM (active)
COc1ccc(-c2cc(C(F)(F)F)nc(NCc3cccnc3)n2)cc1,,5.62 µM (active)
Cc1ccsc1/C=C1/SC(=O)N(CC(=O)N2CCOCC2)C1=O,27.3% (inactive),
NC(N)=Nc1nc2ccc([N+](=O)[O-])cc2[nH]1,9.74% [at 11.4 µM] (inactive),
COc1cc(CC(=O)O)ccc1O,26.1% (inactive),
Cn1c(=O)c2[nH]c(CCCCc3nc4c([nH]3)c(=O)n(C)c(=S)n4C)nc2n(C)c1=S,-2.51% [at 11.4 µM] (inactive),
CCCOc1ccc(C(=O)OCCN(CC)CC)cc1N,16.1% [at 25.6 µM] (inactive),
CNC(=O)[C@H](C)[C@H]1C[C@]1(C)[C@H](NC(=O)OCc1ccccc1)c1ccccc1,,10 µM (active)
COC(=O)C/C=C\[C@@H](C)[C@@H](/C=N\OC[C@@H]1O[C@H](c2ccccc2)C=C[C@@H]1Oc1ccc(OC)cc1)NS(=O)(=O)c1ccc(C)cc1,,1.26 µM (active)
CN(C)C(=O)c1ccc(-c2nc(N(C)Cc3ccco3)c3ccccc3n2)cc1,5.2% [at 2.29 µM] (inactive),

Compound,"activity, negative = inhibition",AC50
N#Cc1cccc(-c2nccc(-n3ccnc3)n2)c1,5.77% [at 2.29 µM] (inactive),
Cc1ccccc1-c1cc(NCCN2CCOCC2)ncn1,18.6% [at 2.29 µM] (inactive),
O=c1c(-c2cccs2)nc2cncnc2n1-c1ccccc1,,10 µM (active)
c1ccc(C[n+]2cccc(-c3cc4ccccc4[nH]3)c2)cc1,-9.64% [at 11.4 µM] (inactive),
O=C(Nc1ccccc1)N1CCSc2cc(Cl)ccc21,,2.24 µM (active)
CC(=O)N(CC(=O)O)c1ccccc1C(=O)O,-20.7% (inactive),
CNc1cc(NS(=O)(=O)c2ccc(N)cc2)nc(NC)n1,,2 µM (active)
Cc1ccc(C)n1C(Cc1ccccc1)C(=O)O (stereo not drawn),,31.6 µM (active)
ClC(=Nc1cccc2ccccc12)N(c1ccccc1)c1ccccc1,,3.16 µM (active)
Cc1ccc(CCN2CC(C(=O)NCCN3CCCCCC3)CC2=O)cc1 (stereo not drawn),-28.6% (inactive),
CN(C)C(=O)c1ccc(-c2cncnc2NCCN2CCOCC2)cc1,0.0156% [at 2.29 µM] (inactive),
CC(=O)Nc1ccc2c(c1)OCCOCCOc1cc(NC(C)=O)ccc1OCCOCCOCCO2,-15% (inactive),
CN(c1ccccc1)c1nc(-n2ccnc2)nc(-n2ccnc2)n1,,0.282 µM (active)
COc1ccccc1CNc1ncncc1-c1cccnc1,-1.61% [at 2.29 µM] (inactive),
O=C(NC1CCCCC1)c1sc(=S)n2c1[nH]c(=O)c1ccccc12,,0.2 µM (active)
COC(=O)[C@@]1(Cc2ccccc2)[C@H]2c3cc(C(=O)N(C)C)n(Cc4c(CO)[nH]cc(C)c4=O)c3C[C@H]2CN1C(=O)c1ccccc1,,0.631 µM (active)
COCCn1c(=O)c(-c2cccc(C#N)c2)nc2cnc(OCc3ccccc3)nc21,,10 µM (active)
COc1ccc(N=Cc2ccc(CNS(=O)(=O)c3ccc(Cl)cc3)o2)cc1,-5.91% (inactive),
COc1cc(-c2nnc(SC/C=C/c3ccccc3)n2N)cc(OC)c1OC,-22.9% (inactive),
CN(C)c1ncc2ncc(=O)n(CCc3ccccc3)c2n1,,6.31 µM (active)
COC(=O)c1ccc(NC(=S)N2CCN(Cc3cccc(C)c3)CC2)cc1,,25.1 µM (active)
